# This is one part of a sample in which hits are shown more often than they occur.
# Shiga inhibitor = inhibitors of Shiga toxin in Vero cells; Vero cells, Shiga toxin protein synthesis inhibition reporter; inhibition, % at 38.7 µM; 290,000 tested, 9.2% active; AID 2315; in the data active = inhibition mostly above about 28%, no sharp cut-off; inactive = mostly below about 43%; also: 0% is about no effect
# AmpC no deterg = AmpC beta-lactamase inhibition without detergent; P00811; AmpC nitrocefin hydrolysis, absorbance 480 nm, 0.0001% Triton; Potency, µM (top dose mostly 57.1 µM), for the others: at the top dose activity change, negative = inhibition, hits mostly inhibitors; 330,000 tested, 0.52% active; AID 485341;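 also: potency is read from the fitted curve at half-maximal effect; plate controls were no compound for no effect and no enzyme for full effect; nearly all actives have a fitted effect of over 20% in size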
# Target sequence (P00811 whole entry, looked up): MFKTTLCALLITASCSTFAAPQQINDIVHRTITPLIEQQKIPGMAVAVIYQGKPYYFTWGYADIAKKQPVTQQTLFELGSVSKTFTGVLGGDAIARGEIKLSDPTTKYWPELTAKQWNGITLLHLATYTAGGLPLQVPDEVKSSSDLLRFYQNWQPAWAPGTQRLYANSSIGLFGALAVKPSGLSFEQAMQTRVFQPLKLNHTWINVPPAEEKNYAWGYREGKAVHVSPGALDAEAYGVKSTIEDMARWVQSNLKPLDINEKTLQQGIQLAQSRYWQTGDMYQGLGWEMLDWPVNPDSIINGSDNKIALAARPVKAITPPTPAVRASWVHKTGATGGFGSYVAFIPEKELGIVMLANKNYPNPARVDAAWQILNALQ
#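 AmpC (5.3 nM in the dispensed reagent) in 20 mM phosphate pH 7.0 with 0.01% (detergent screen) or 0.0001% Triton X-100 was preincubated with compounds for 15 min at room temperature. Nitrocefin was then added from an 800 uM solution, and hydrolysis was followed at 480 nm.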
# AmpC detergent = inhibitors of E. coli AmpC beta-lactamase with detergent; 370,000 tested, 0.041% active; P00811; AmpC hydrolysis of nitrocefin, absorbance 480 nm, 0.01% Triton; Potency, µM (doses to about 114 µM), without a hit: top-dose activity change, negative = inhibition, most hits filed as inhibitors;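 also: potency is read from the fitted curve at half-maximal effect; 0% = no-compound wells and -100% = no-enzyme wells; nearly all actives have a fitted effect of over 25% in size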
#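 AmpC (5.3 nM in the dispensed reagent) in 20 mM phosphate pH 7.0 with 0.01% (detergent screen) or 0.0001% Triton X-100 was preincubated with compounds for 15 min at room temperature. Nitrocefin was then added from an 800 uM solution, and hydrolysis was followed at 480 nm.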
# Cycloheximide cs = affects cycloheximide protein synthesis inhibition readout, counter-screen; cell reporter, cycloheximide protein synthesis inhibition counterscreen; max response, %; AID 2314; 300,000 tested, 12% active; in the data active = max response mostly above about 13%, no sharp cut-off; inactive = mostly below about 14%; also: read at 38.3 µM for the half of the compounds with a filed dose; 0% is about no effect
# NS1 function inh = influenza NS1 inhibition; Potency, µM (highest dose often 46.1 µM), inactives show at the highest dose activity, positive = more growth; 270,000 tested, 0.4% active; AID 2326; calls by dose curve; also: potency is read from the fitted curve at half-maximal effect; actives are rising curves; nearly all actives have a fitted effect of over 50% in size
#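 Growth recovery, yeast-based: influenza A NS1 expressed in S. cerevisiae causes slow growth, and suppressors are detected by OD600. The parent strain without NS1 is used as positive control.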
# Starred values were filed as active, the others as inactive; ? = inconclusive; · = not tested or not shown. Unless noted, calls follow the shape of the dose curve; as a rule, active = well fitted curve in the direction sought with a large enough effect; inconclusive = small, poorly fitted or top-dose-only effect, or another doubt; inactive = no such curve, though single readings can be large; an effect the other way counts as inactive or inconclusive.
SMILES,Shiga inhibitor,AmpC no deterg,AmpC detergent,Cycloheximide cs,NS1 function inh
COc1ccccc1/C=C/C(=O)Nc1cccnc1,156*,-13%,5%,37*,-28%
O=C(Nc1cccc(F)c1)c1ccc2ncsc2c1,105*,-24%,-6%,49*,-51%
Cn1cc(Cl)c(-c2n[nH]c(=S)n2-c2ccccc2)n1,20,-9%,-12%,-2,5%
Cc1nnc(SCC(=O)Nc2cccc(S(=O)(=O)NC3=NCCCCC3)c2)n1Cc1ccccc1,-4,33%,4%,-1,·
CN1CCN(NC(=O)c2ccc(S(=O)(=O)N3CC4(C)CC3CC(C)(C)C4)cc2)CC1 (configuration not stated),-13,83%,4%,-1,0%
O=C(O)[C@H](Cc1c[nH]c2ccccc12)N1C(=O)C2=CCCC=C2C1=O,4,·,·,-3,·
O=C(c1ccc(N2CCOCC2)cc1)c1cccs1,53*,?,-8%,31*,-10%
CC(C)(C)c1ccc(C(=O)Nc2ccc(NC(=O)c3ccco3)cc2)cc1,-22,-12%,-12%,-1,5%
CCc1cc2c(=O)n3c(nc2s1)-c1[nH]c2ccc(OC)cc2c1CC3,21,-18%,-8%,15*,1%
Cc1cccc(-n2cc(-c3ccccc3)[nH]c2=S)c1,23,-40%,2%,17,-8%
O=C(N1CCCC1)C12CCC3CC(CC(C3)C1)C2,-12,-15%,?,-4,-11%
CCN1C(=O)C(C(=O)Nc2ccc(OC)cc2)C2CC1(C)Oc1ccccc12 (configuration not stated),46*,?,1%,14,-39%
CC(=O)Nc1ccc(C(=O)OCCC(C)C)cc1,84*,-12%,-6%,24*,-129%
Cc1ccccc1CCN1CCCC(CN(C)C(=O)c2ccc3ncccc3c2)C1 (configuration not stated),-1,1%,0%,2,-4%
O=C1S/C(=C\C=C\c2ccco2)C(=O)N1c1ccc(O)cc1,71*,32µM*,-3%,43*,11%
Cc1cc(C)c[n+](-c2[nH]c(=O)sc2/C=N/N=C(\[O-])c2cccnc2)c1,11,2%,-9%,-5,-12%
O=c1c2ccccc2cnn1-c1ccc2ccccc2c1,98*,-23%,-6%,33*,-48%
COc1ccc(/C=C/C2=CCN(C)CC2)cc1,63*,-11%,3%,46*,1%
CCN(CC1COc2ccccc2O1)C(=S)Nc1ccccc1 (configuration not stated),-6,-6%,-2%,-4,-104%
O=C(NC(=S)Nc1ccc2c(c1)OCCO2)c1cccc(Br)c1,74*,-35%,2%,74*,25%
CN(C(=O)Nc1ccccc1)C1CCCc2ccccc21 (configuration not stated),71*,-23%,-1%,19*,-4%
CC(=O)N1N=C(c2ccc(Br)cc2)CC1c1cn(C)c2ccccc12 (configuration not stated),2,80%,-14%,1,-3%
COc1ccc(NC(=O)c2nc3nc(C)cc(C(F)F)n3n2)c(C)c1,·,·,3%,·,·
COc1ccc(/C=N/N=C/c2ccc(OC)c(O)c2)cc1O,55,-11%,-7%,36*,4%
COc1ccccc1OCC(=O)Nc1nc2c(s1)CCCC2,78*,-18%,-11%,49*,-29%
SMILES,Shiga inhibitor,AmpC no deterg,AmpC detergent,Cycloheximide cs,NS1 function inh
COc1ccccc1N1CCN(S(=O)(=O)c2c(C)nc3sccn3c2=O)CC1,·,·,-8%,·,·
COc1cccc(CN2CC(C(=O)NCCCn3cccn3)CCC2=O)c1 (configuration not stated),20,-8%,1%,-4,6%
NNC(=O)c1ccc(Cn2cccn2)o1,52*,-10%,-9%,20,1%
CCCN(CCC)CCNC(=O)Cn1cnc2sc(C)c(S(=O)(=O)N3CCN(c4ccccc4OC)CC3)c2c1=O,·,·,-4%,·,·
Cc1noc(C(=O)Nc2ccc(Cl)cc2)c1Cl,-3,-5%,-1%,-3,-2%
Cc1ccc(S(=O)(=O)N(C)c2ccc(C(=O)Nc3c(C)n(C)n(-c4ccccc4)c3=O)cc2)cc1,16,10%,1%,-6,-5%
CS(=O)c1ccccc1-c1nc(-c2cccc(Cl)c2)no1 (configuration not stated),36,151%,1%,53*,·

# Bioassay records deposited in PubChem BioAssay by National Center for Advancing Translational Sciences (NCATS).
